Results filed as inconclusive are left out. A structure can be active in one record and inactive in another. Calls of active or inactive are those of the source. Unless noted, the call rests on the fitted dose curve; in most records, active means well fitted curve in the direction sought with a large enough effect in the repeat runs; inconclusive means weak or mixed curves; inactive means no such curve, though single readings can be large; an effect the other way counts as inactive or inconclusive.
Key:
[1] = biological target: Estrogen receptor beta (Homo sapiens) (UniProt Q92731); experiment: qHTS assay to identify small molecule antagonists of the estrogen receptor beta (ER-beta) signaling pathway (AID 1259378; active means well fitted inhibition curve with a large enough effect in the signal ratio in the repeat runs, not every such curve was filed as active; the % refers to the signal ratio)
Method in brief: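 ER-beta-UAS-bla HEK293T (GripTite) cells in 2% charcoal-stripped FBS medium were preincubated 6 hr at 37C, dosed with compound, then stimulated with 1 nM E2 (final) for 16 hr; beta-lactamase reporter read by B/G FRET fluorescence after 2 hr substrate loading.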

[2] = qHTS assay to identify small molecule agonists of the androgen receptor (AR) signaling pathway in the presence of an antagonist - cell viability counter screen (AID 1259379);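 further: MDA-kb2 human breast cancer cells carrying an MMTV luciferase reporter; series mostly up to about 92 µM; nearly all actives have a fitted effect of over 25% in size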
Method in brief: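 Cytotoxicity is assessed by CellTiter-Fluor in MDA-kb2 cells carrying an MMTV-driven luciferase reporter. Cells receive 3.0uM nilutamide plus compounds at 15 concentrations and incubate 16 hr at 37C without CO2 before fluorescence reading.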

[3] = qHTS assay to identify small molecule agonists of the estrogen receptor beta (ER-beta) signaling pathway - cell viability counter screen (AID 1259380); further: nearly all actives have a fitted effect of over 30% in size
Method in brief: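 Cytotoxicity is measured in parallel with the reporter screen: after 16 hr compound exposure at 37C and a 2 hr LiveBLAzer step, CellTiter-Glo is added to the same ER-beta-UAS-bla HEK293T wells and luminescence read after 30 min.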

[4] = qHTS assay to identify small molecule antagonists of the estrogen receptor beta (ER-beta) signaling pathway - cell viability counter screen (AID 1259382); further: series mostly up to about 92 µM; nearly all actives have a fitted effect of over 55% in size
Method in brief: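 Cytotoxicity counter screen multiplexed with the beta-lactamase antagonist assay: GripTite HEK293T ER-beta-bla cells were treated 16 hr with test chemicals in the presence of 1nM 17-beta-estradiol, and viability was measured by CellTiter-Glo.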

[5] = biological target: Estrogen receptor (Homo sapiens) (UniProt P03372); experiment: qHTS assay to identify small molecule agonists of the estrogen receptor alpha (ER-alpha) signaling pathway in the presence of an antagonist (AID 1259383; calls by dose curve; further: top concentration of the series differs between compounds; nearly all actives have a fitted effect of over 15% in size)
Method in brief: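 Agonist-mode confirmation in the presence of the ER antagonist ICI-182,780 at 10.0nM final. Breast-derived VM7Luc4E2 reporter cells were exposed to compounds for 22hr, and ERE-driven luciferase was quantified by luminescence.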

[6] = qHTS assay to identify small molecule agonists or antagonists of the thyroid stimulating hormone receptor (TSHR) signaling pathway - wild type cell line counter screen (AID 1259384; calls by dose curve)
Method in brief: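 Wild-type HEK293 cells were plated 18 h at 37 C/5% CO2, pin-dosed with compound plus Ro20-1724 medium, held 30 min at room temperature, then given cAMP-d2 and anti-cAMP-cryptate; fluorescence was read after 1 h. Fifteen concentrations, triplicate.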

[7] = biological target: Thyrotropin receptor (Homo sapiens) (UniProt P16473); experiment: qHTS assay to identify small molecule antagonists of the thyroid stimulating hormone receptor (TSHR) signaling pathway (AID 1259385; calls by dose curve; further: nearly all actives have a fitted effect of over 20% in size)
Method in brief: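 TSHR-HEK293 cells were plated and held 18 h at 37C/5% CO2, then given compound plus Ro20-1724 and stimulated with TSH at 1.5 ng/mL final. After 30 min at room temperature, cAMP was detected with cAMP-d2/anti-cAMP-cryptate (1 h) by fluorescence.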

[8] = qHTS assay to identify small molecule agonists of the estrogen receptor alpha (ER-alpha) signaling pathway in the presence of an antagonist - cell viability counter screen (AID 1259386);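 further: series mostly up to about 92 µM; cells exposed to compounds for 22 h at 37 °C before the viability read; nearly all actives have a fitted effect of over 30% in size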
Method in brief: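 Cytotoxicity was measured in parallel with the ERE-luciferase agonist screen, in the same wells. The cells were VM7Luc4E2, which endogenously express ER-alpha, and treatment was with compounds plus 10.0nM ICI-182,780 for 22hr.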

[9] = biological target: Progesterone receptor (Homo sapiens) (UniProt P06401); experiment: qHTS assay to identify small molecule agonists of the progesterone receptor (PR) signaling pathway (AID 1346784; calls by dose curve; further: nearly all actives have a fitted effect of over 30% in size)
Method in brief: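 Cells (PR-UAS-bla HEK 293T, GripTite) were plated in assay medium containing 2% charcoal-stripped FBS and incubated 6 hr. Test compounds in DMSO were added for 16 hr at 37C. FRET substrate was then loaded for 2 hr at room temperature before fluorescence reading.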

[10] = biological target: Progesterone receptor (Homo sapiens) (UniProt P06401); experiment: qHTS assay to identify small molecule antagonists of the progesterone receptor (PR) signaling pathway (AID 1346795; active means well fitted inhibition curve with a large enough effect in the signal ratio in the repeat runs, not every such curve was filed as active; the % refers to the signal ratio)
Method in brief: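 Antagonist mode: compounds tested against 1 nM (final) promegestone stimulation in HEK293T cells expressing PR-UAS-bla reporter, 16 hr at 37C, 5% CO2; beta-lactamase activity detected via B/G FRET substrate after 2 hr at room temperature.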

[11] = qHTS assay to identify small molecule antagonists of the progesterone receptor (PR) signaling pathway - cell viability counter screen (AID 1346798); further: series mostly up to about 92 µM; nearly all actives have a fitted effect of over 50% in size
Method in brief: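 Counter screen for cytotoxicity: viability of PR-UAS-bla HEK293T cells was measured with CellTiter-Glo luminescence following 16 hr compound exposure in the presence of R5020.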

[12] = qHTS assay to identify small molecule agonists of the progesterone receptor (PR) signaling pathway - cell viability counter screen (AID 1346799; calls by dose curve; further: nearly all actives have a fitted effect of over 45% in size)
Method in brief: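 Cells (PR-UAS-bla HEK293T) are plated at 3,000/well in 2% charcoal-stripped FBS medium, rested 6 hr, dosed and incubated 16 hr at 37C. CellTiter-Glo is then added and luminescence measured after 30 min at room temperature.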

[13] = qHTS assay to identify small molecule agonists of the TGF-beta/Smad signaling pathway - cell viability counter screen (AID 1346829); further: top concentration of the series differs between compounds; nearly all actives have a fitted effect of over 45% in size
Method in brief: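 CellTiter-Glo luminescence readout; SBE-bla HEK 293T cells, overnight plating, compound 5 hr at 37 C/5% CO2, then bla substrate 2 hr RT, then CellTiter-Glo 30 min RT.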

[14] = qHTS assay to identify small molecule agonists of the TGF-beta/Smad signaling pathway (AID 1346859; active means well fitted activation curve with a large enough effect in the signal ratio in the repeat runs, not every such curve was filed as active; the % refers to the signal ratio; further: series mostly up to about 77 µM)
Method in brief: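 Reporter line: HEK 293T with stably integrated SBE-controlled beta-lactamase. Compound exposure lasts 5 hr at 37 C and 5% CO2; substrate loading follows for 2 hr at room temperature, with emission read at 460 and 530 nm.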

[15] = Human pregnane X receptor (PXR) small molecule agonists, qHTS cell viability counter screen (AID 1346977); further: nearly all actives have a fitted effect of over 50% in size; further: potency means the concentration at half of the fitted maximal effect
Method in brief: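 Cytotoxicity counter screen run in the same wells as the PXR luciferase assay, using PXR-Luc HepG2 cells in charcoal-stripped serum medium. Viability: CellTiter-Fluor fluorescence after 24hr compound treatment.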

[16] = Caspase-3/7 induction in HepG2 cells by small molecules, qHTS assay (AID 1346978); further: nearly all actives have a fitted effect of over 15% in size; further: potency means the concentration at half of the fitted maximal effect
Method in brief: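 Wild-type HepG2 cells (2,000/well) were settled 5 h at 37 C, 5% CO2, then exposed to compounds in DMSO for 17 h. Caspase-3/7 activity was read by luminescence 30 min after adding Caspase-Glo 3/7 reagent at room temperature.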

[17] = qHTS assay to identify small molecule antagonists of the TGF-beta/Smad signaling pathway - cell viability counter screen (AID 1346824); further: nearly all actives have a fitted effect of over 50% in size
Method in brief: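 SBE-bla HEK 293T cells were plated overnight at 37 C, then given compounds in DMSO plus TGF-beta1 (added as 0.25 ng/mL solution) for 5 hr. After the bla read, CellTiter-Glo was added to the same wells and luminescence read after 30 min at room temperature.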

[18] = biological target: Thyrotropin-releasing hormone receptor (Homo sapiens) (UniProt P34981); experiment: qHTS assay to identify small molecule agonists of the thyrotropin-releasing hormone receptor (TRHR) signaling pathway (AID 1346891; calls by dose curve;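 further: HEK293 cells expressing TRHR with calcium dye readout; series mostly up to about 58 µM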)
Method in brief: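 Cells: TRHR-Hek293, seeded and incubated 18 h. Dye loading: 2 h at 37 °C. Compound added from DMSO stock by pin tool. Read-out: kinetic calcium fluorescence over 3 min.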

[19] = biological target: Thyrotropin-releasing hormone receptor (Homo sapiens) (UniProt P34981); experiment: qHTS assay to identify small molecule antagonists of the thyrotropin-releasing hormone receptor (TRHR) signaling pathway (AID 1346877; active means well fitted inhibition curve with a large enough effect in the repeat runs, not every such curve was filed as active; further: series mostly up to about 51 µM)
Method in brief: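 Antagonism is measured as suppression of the calcium response to 1 nM TRH in TRHR-HEK293 cells that have been dye-loaded for 2 h at 37 °C after overnight plating. Each compound is tested at 15 concentrations in triplicate.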

[20] = biological target: Androgen receptor (Homo sapiens) (UniProt P10275); experiment: qHTS assay to identify small molecule agonists of the androgen receptor (AR) signaling pathway in the presence of an antagonist (AID 1259381; calls by dose curve; further: nearly all actives have a fitted effect of over 15% in size)
Method in brief: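 Agonist-mode confirmation screen: human MDA-kb2 cells stably expressing luciferase under an MMTV promoter bearing AR and GR response elements, co-treated with 3.0uM nilutamide (final). Luminescence measured after 16hr compound incubation.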

Measured: Potency

Sequence of Estrogen receptor (Homo sapiens) (P03372 whole entry, looked up): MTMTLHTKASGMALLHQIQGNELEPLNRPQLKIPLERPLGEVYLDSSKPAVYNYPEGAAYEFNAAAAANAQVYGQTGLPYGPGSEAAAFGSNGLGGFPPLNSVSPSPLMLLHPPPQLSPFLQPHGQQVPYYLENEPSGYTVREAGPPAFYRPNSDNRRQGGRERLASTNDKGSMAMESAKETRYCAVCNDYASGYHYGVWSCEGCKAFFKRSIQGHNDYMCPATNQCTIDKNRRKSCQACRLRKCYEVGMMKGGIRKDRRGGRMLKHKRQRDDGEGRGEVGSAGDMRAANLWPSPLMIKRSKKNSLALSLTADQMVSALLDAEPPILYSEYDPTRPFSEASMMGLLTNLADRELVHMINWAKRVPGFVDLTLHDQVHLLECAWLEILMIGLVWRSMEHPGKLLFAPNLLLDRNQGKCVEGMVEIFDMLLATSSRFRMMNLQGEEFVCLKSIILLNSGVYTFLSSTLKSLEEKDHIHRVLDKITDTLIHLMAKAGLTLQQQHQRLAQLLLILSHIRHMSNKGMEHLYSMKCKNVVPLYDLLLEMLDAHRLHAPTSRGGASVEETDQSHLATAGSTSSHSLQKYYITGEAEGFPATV
Sequence of Androgen receptor (Homo sapiens) (P10275 whole entry, looked up): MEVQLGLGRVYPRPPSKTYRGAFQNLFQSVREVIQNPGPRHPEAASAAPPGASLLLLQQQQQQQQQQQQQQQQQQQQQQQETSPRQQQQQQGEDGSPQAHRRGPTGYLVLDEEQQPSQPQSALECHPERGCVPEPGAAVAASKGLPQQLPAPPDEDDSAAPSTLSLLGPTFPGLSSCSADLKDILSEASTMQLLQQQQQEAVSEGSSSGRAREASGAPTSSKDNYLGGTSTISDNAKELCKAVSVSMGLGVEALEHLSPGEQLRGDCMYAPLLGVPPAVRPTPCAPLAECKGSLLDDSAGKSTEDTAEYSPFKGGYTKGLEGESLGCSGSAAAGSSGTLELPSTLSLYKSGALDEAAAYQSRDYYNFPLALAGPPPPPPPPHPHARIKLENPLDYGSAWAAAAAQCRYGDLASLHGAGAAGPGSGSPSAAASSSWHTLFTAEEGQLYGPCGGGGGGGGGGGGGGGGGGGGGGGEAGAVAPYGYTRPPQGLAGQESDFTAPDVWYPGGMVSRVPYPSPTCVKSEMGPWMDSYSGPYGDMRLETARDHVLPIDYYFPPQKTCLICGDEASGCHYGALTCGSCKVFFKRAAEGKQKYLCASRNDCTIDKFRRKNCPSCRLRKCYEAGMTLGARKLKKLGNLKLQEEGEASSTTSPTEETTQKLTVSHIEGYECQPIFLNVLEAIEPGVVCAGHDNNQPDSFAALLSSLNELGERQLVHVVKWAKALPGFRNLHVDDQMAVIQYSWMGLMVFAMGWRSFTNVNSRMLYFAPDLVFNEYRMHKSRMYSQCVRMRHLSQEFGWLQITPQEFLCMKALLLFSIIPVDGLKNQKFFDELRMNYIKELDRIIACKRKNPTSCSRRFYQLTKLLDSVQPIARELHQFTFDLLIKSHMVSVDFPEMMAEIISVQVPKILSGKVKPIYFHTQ
Sequence of Progesterone receptor (Homo sapiens) (P06401 whole entry, looked up): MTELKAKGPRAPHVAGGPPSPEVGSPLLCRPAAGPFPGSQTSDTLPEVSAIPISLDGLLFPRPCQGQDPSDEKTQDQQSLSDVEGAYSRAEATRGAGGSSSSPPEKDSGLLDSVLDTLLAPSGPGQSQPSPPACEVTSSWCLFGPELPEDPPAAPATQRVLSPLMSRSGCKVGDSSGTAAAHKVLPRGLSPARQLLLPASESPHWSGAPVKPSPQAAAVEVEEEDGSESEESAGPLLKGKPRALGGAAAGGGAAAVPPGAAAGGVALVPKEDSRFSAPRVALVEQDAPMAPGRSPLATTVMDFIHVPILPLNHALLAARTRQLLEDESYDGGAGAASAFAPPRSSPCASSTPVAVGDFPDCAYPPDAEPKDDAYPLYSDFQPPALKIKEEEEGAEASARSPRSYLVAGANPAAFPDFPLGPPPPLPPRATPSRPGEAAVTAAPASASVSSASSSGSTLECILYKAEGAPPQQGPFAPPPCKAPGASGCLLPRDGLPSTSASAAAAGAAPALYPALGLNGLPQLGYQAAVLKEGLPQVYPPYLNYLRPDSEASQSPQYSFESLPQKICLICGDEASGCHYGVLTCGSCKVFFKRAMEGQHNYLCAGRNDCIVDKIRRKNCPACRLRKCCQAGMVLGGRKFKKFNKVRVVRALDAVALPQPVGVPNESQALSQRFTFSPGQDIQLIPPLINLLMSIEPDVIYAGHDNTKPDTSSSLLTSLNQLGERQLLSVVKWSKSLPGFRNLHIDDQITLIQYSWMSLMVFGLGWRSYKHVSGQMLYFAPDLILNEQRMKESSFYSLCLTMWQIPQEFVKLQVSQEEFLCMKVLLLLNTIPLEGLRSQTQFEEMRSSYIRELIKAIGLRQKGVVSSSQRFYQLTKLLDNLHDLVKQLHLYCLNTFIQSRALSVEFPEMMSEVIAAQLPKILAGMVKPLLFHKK
Sequence of Estrogen receptor beta (Homo sapiens) (Q92731 whole entry, looked up): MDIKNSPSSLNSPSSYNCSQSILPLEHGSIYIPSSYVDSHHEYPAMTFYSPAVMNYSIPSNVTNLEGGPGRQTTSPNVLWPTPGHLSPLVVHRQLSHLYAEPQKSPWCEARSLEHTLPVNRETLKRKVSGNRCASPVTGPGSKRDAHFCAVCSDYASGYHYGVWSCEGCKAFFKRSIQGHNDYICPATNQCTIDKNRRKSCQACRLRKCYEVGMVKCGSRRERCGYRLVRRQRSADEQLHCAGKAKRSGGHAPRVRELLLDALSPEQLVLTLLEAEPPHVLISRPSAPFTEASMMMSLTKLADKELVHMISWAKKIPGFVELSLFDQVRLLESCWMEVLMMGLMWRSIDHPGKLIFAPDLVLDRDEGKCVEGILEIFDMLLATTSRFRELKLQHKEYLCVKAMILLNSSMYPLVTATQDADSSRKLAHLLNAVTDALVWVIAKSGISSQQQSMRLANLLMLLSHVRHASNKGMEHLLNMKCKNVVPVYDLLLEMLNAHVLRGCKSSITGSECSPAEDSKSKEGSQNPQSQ
Sequence of Thyrotropin-releasing hormone receptor (Homo sapiens) (P34981 whole entry, looked up): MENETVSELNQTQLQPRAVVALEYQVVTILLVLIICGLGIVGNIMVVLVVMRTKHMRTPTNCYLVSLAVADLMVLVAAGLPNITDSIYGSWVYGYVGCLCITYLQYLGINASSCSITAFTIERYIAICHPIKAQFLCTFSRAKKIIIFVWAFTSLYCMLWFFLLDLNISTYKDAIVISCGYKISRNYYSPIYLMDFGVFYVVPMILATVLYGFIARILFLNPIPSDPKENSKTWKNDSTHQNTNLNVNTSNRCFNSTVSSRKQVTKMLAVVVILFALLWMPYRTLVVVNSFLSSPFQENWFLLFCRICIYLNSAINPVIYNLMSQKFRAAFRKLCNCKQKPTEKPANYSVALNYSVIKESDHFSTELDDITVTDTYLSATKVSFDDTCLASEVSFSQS
Sequence of Thyrotropin receptor (Homo sapiens) (P16473 whole entry, looked up): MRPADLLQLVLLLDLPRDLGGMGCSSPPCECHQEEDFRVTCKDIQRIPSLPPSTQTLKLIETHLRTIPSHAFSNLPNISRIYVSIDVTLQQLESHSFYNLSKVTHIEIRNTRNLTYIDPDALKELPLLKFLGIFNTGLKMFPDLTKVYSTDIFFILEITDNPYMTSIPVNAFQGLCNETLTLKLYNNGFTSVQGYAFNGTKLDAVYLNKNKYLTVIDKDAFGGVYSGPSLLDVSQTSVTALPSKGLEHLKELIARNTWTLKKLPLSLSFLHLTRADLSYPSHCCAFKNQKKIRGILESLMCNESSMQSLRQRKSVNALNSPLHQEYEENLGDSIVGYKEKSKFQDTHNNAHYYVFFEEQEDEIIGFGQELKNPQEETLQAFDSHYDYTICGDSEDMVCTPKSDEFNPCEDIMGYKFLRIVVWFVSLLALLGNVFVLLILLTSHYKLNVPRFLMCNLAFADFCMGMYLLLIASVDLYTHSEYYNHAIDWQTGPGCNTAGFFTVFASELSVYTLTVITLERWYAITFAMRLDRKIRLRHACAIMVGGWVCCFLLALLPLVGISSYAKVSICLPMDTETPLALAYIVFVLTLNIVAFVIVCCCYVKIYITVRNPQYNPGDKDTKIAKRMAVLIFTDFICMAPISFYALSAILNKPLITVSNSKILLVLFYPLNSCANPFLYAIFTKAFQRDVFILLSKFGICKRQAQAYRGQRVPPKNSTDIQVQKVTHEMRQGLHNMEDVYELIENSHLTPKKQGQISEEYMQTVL

Cc1noc(NS(=O)(=O)c2ccc(N)cc2)c1C
not listed: [17] | [18] | [19] | [20]
inactive: all other assays above

CCCNC(=O)NS(=O)(=O)c1ccc(Cl)cc1
not listed: [18] | [19] | [20]
inactive: all other assays above

O=C(c1ccccc1)C(O)c1ccccc1 (stereo not given)
not listed: [5] | [19] | [20]
inactive: all other assays above

Nc1ccc(C(=O)O)cc1
not listed: [18] | [19] | [20]
inactive: all other assays above

NC(N)=O
14.1 µM (active) and inactive: [15]
not listed: [18] | [19] | [20]
inactive: all other assays above

CCCC(O)C(CC)CO (stereo not given)
not listed: [6] | [7] | [18] | [19] | [20]
inactive: all other assays above

C[C@]12C=CC(=O)C=C1CC[C@@H]1[C@@H]2[C@@H](O)C[C@@]2(C)[C@H]1CC[C@]2(O)C(=O)CO
not listed: [6] | [7] | [9] | [10] | [18] | [19] | [20]
inactive: all other assays above

CC(=O)NS(=O)(=O)c1ccc(N)cc1
not listed: [6] | [7] | [18] | [20]
inactive: all other assays above

O=C(O)/C=C\C(=O)O
not listed: [5] | [18] | [20]
inactive: all other assays above

NC(N)=NC(=O)c1nc(Cl)c(N)nc1N
not listed: [15] | [18] | [19] | [20]
inactive: all other assays above

CC(C)(Oc1ccc(C2CC2(Cl)Cl)cc1)C(=O)O (stereo not given)
not listed: [18] | [19]
inactive: all other assays above

CC(C)[C@@H]1CC[C@@H](C)C[C@H]1O
69.5 µM (active) and inactive: [16]
not listed: [5] | [18] | [19]
inactive: all other assays above

COc1ccc2[nH]cc(CCNC(C)=O)c2c1
not listed: [18] | [19] | [20]
inactive: all other assays above

C1N2CN3CN1CN(C2)C3
not listed: [5] | [18]
inactive: all other assays above

O=c1ccc2ccccc2o1
not listed: [18] | [19] | [20]
inactive: all other assays above

CCCCC1C(=O)N(c2ccccc2)N(c2ccccc2)C1=O
not listed: [18] | [19] | [20]
inactive: all other assays above

Source: PubChem BioAssay (Tox21)
